# Experimental data taken from PubChem BioAssay (NCI).
# The panel holds about 83,000 compounds, 20% with a hit somewhere; the sample as a whole holds those more often.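 Percent growth is the endpoint: 0 to 100 indicates growth inhibition (40 means 60% inhibition), 0 means no net growth, and negative values indicate cell death.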 A number with no mark means an inactive call. The source made the active and inactive calls. Rule for the calls: active = growth percent below 10; inactive = the rest.
# Tests used:
# Assay in all cases: NCI-60 one-dose screen, 48 h (100 = growth as untreated, 0 = no growth, -100 = all killed)
# Settings in all cases: 10 µM unless noted
# SK-MEL-2 melanoma = test system: SK-MEL-2 melanoma
# EKVX NSCLC = test system: EKVX NSCLC
# SN12C renal = test system: SN12C renal
# UO-31 renal = test system: UO-31 renal
# TK-10 renal = test system: TK-10 renal
# ACHN renal = test system: ACHN renal
# CAKI-1 renal = test system: CAKI-1 renal
# A498 renal = test system: A498 renal
# CCRF-CEM leukemia = test system: CCRF-CEM leukemia
# MOLT-4 leukemia = test system: MOLT-4 leukemia
Compound,growth (SK-MEL-2 melanoma),growth (EKVX NSCLC),growth (SN12C renal),growth (UO-31 renal),growth (TK-10 renal),growth (ACHN renal),growth (CAKI-1 renal),growth (A498 renal),growth (CCRF-CEM leukemia),growth (MOLT-4 leukemia)
COc1cc(C(=O)c2c(-c3ccccc3)oc3c(OC)cccc23)cc(OC)c1O,62%,44.9%,27.1%,46.2%,64.6%,28.1%,33.1%,-26.1% (active),13.8%,18.7%
CC1CN=C(c2cccc(-c3ccc(-c4ccccc4)o3)c2)N1 (stereo not given),-69.7% (active),37.2%,32.2%,-0.664% (active),30.1%,-21.8% (active),5.69% (active),25.7%,-13.4% (active),-16.5% (active)
O=C(/C=C\c1ccco1)/C=C/c1ccco1,109%,99.5%,97.7%,76.3%,108%,110%,107%,97.5%,8.75% (active),112%
COc1ccc(C2C3=C(COC3=O)N(CCO)c3cc4c(cc32)OCCO4)cc1OC (stereo not given),55.3%,56.5%,42%,66.2%,65.1%,42.2%,49.5%,-5.71% (active),21.1%,55.3%
O=C(CCl)Nc1ccc2c(Nc3cc(O)ccc3Cl)ncnc2c1,-76.5% (active),-53.8% (active),-83.4% (active),-92.9% (active),-66.9% (active),-98.3% (active),-86.1% (active),56.2%,-5.44% (active),-24.4% (active)
COc1cc2c(cc1O)[C@@]1(C)[C@H](c3ccccc3Br)OC(=O)N1CC2,89.8%,82%,87.6%,85.3%,91.9%,83.2%,92.5%,89.6%,83%,90.8%
CCn1cc(C2=C(c3cn(C)c4ncccc34)C(=O)NC2=O)c2cccnc21,84.8%,54.6%,68.5%,50%,69.4%,74.7%,61.6%,-2.35% (active),65.8%,81.9%
CCOC(=O)Nc1nc2ccc(SCC(C)C)cc2s1,33.1%,48.7%,44.4%,37.6%,33%,45.6%,96.6%,21.5%,21.5%,31.8%
O=C1c2cc3c(cc2-c2c1c1ccc(Cl)cc1c(=O)n2C[C@H](O)CO)OCO3,-9.57% (active),4.75% (active),10.1%,-85.6% (active),14.6%,-72.2% (active),-35.3% (active),-79.1% (active),9.33% (active),-17.2% (active)
COc1cc(/C=C/c2cc(/C=C/c3ccc(O)c(OC)c3)n(C(=O)Nc3ccc(F)cc3)n2)ccc1O,-27.1% (active),26.9%,17.9%,14%,38.1%,20.2%,-7.81% (active),31.5%,6.82% (active),-3.56% (active)
O=C(Nc1cccnc1Nc1ccc(Cl)cc1)c1cn(Cc2ccc(F)cc2)nn1,102%,92.6%,95.9%,70.9%,96.9%,101%,93.1%,88.6%,98.6%,106%
NC(CSC(c1ccccc1)(c1ccccc1)c1ccc2c(c1)OCO2)C(=O)O (stereo not given),-14.6% (active),43.4%,36.7%,53%,69.8%,53%,37%,34.3%,-6.86% (active),7.18% (active)
CN1CCN(c2ccc(NC(=O)c3cncnc3Nc3ccc4c(ccn4Cc4cccc(F)c4)c3)cc2)CC1,98.1%,86.1%,71.5%,46.3%,101%,58.5%,75.5%,77%,11.6%,-2.02% (active)
